Most compounds without a hit are left out; they make up all but 3.7% or so of the library.
FadD28 binding: inhibitors of FadD28 bisubstrate probe binding, primary screen, biochemical, fluorescence polarization, single point | inhibition, % at 12.5 µM | AID 588549, 2011 | 360,000 tested, 0.22% active; in the data active means inhibition above about 8.5%, passing the limit was not always enough; inconclusive means no clear call, values can overlap the other calls
GDH-TPI counter-1: GDH-TPI coupling enzyme inhibitors, primary screen, artefact control for M. tuberculosis FBA inhibitor project, biochemical, absorbance, full deck | 360,000 tested, 1.2% active | GDH-TPI coupled enzyme counterscreen, NADH absorbance | inhibition, % at 4.8 µM; in the data active means inhibition above about 30%
Mtb UGM inh: M. tuberculosis UGM enzyme inhibitors, primary screen, biochemical, fluorescence polarization, single point; inhibition, % at 10 µM; UDP-galactopyranose mutase (Mycobacterium tuberculosis (strain ATCC 25618 / H37Rv)), …; purified UGM, fluorescence polarization probe displacement; AID 504406, 2011; 320,000 tested, 0.06% active; in the data active means inhibition above about 10%, passing the limit was not always enough; inconclusive means no clear call, values can overlap the other calls
Mtb bLac sens: beta-lactam sensitization of Mtb H37Rv, H37Rv. M. tuberculosis H37Rv growth with meropenem, percent inhibition. inhibition, % at 25 µM. 330,000 tested, 0.27% active; call rule not given here;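 further: growth measured after seven days incubation then overnight dye step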
Rv3671c protease: Rv3671c serine protease inhibitors, primary screen, biochemical, fluorescence polarization, M. tuberculosis H37Rv; P9WHR9; inhibition, % at 5.96 µM; 320,000 tested, 0.048% active; AID 2606, 2010; in the data active means inhibition above about 38%;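 further: extracellular domain of Rv3671c used as enzyme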
Target sequence (P9WHR9 whole entry, looked up, the tested form may be a part): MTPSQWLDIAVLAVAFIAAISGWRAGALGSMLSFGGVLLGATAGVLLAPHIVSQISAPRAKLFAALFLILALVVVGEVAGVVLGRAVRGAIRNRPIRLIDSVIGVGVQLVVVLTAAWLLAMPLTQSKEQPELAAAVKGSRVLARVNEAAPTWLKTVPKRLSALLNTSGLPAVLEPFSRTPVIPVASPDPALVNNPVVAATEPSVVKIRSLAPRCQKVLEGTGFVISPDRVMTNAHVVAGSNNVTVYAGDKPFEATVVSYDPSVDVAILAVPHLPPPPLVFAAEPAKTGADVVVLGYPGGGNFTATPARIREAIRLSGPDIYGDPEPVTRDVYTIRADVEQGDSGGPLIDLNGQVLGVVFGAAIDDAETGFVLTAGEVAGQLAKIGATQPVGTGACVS
Mtb FBA inh: Mtb FBA enzyme inhibitors, primary screen, biochemical, fluorescence, strain H37Rv; inhibition, % at 1 µM; 360,000 tested, 2.3% active; purified M. tuberculosis FBA, fluorescence read-out; AID 588726, 2011; Fructose-bisphosphate aldolase (Mycobacterium tuberculosis (strain ATCC 25618 / H37Rv)), …
Mtb FBA inh conf: M. tuberculosis aldolase blockers, biochemical, fluorescence, strain H37Rv, confirmation; inhibition, % at 1 µM; shares compounds with Mtb FBA inh; AID 651616, 2012; 5,600 tested, 78% active; purified M. tuberculosis FBA, fluorescence read-out
GDH-TPI counter-2: GDH-TPI coupling enzyme inhibitors, artefact control for M. tuberculosis FBA inhibitor project, biochemical, fluorescence, high throughput | AID 652141, 2013 | shares compounds with Mtb FBA inh | inhibition, % at 1 µM | GDH-TPI coupled enzyme counterscreen | 5,600 tested, 81% active; in the data active means inhibition above about 10%
A number is an active result. Unless noted, no stated cut-off is given here; in the data, active means inhibition above about 27%; inactive means the rest.

Screening COc1cccc(CNC(=O)[C@H](C)NC(=O)N2CC(=O)Nc3ccccc32)c1 returned FadD28 binding inactive, GDH-TPI counter-1 inactive and Mtb FBA inh inactive.
For CCOC(=O)C1=C(C)NC(C)=C(C(=O)OCC)C1c1cn(-c2ccccc2)nc1-c1ccco1 the results were FadD28 binding inactive, GDH-TPI counter-1 inactive, Mtb UGM inh inactive, Mtb bLac sens inactive, Rv3671c protease inactive, Mtb FBA inh 60.9, Mtb FBA inh conf inactive and GDH-TPI counter-2 inactive.
CCCCOc1ccc(CSCCNC(=S)Nc2ccccc2)cc1 was read as FadD28 binding inactive, GDH-TPI counter-1 inactive, Mtb UGM inh inactive, Mtb bLac sens inactive, Rv3671c protease inactive and Mtb FBA inh inactive.
For O=C(COc1ccc2ccc(=O)oc2c1)OCc1ccccc1 the results were FadD28 binding inactive, GDH-TPI counter-1 inactive, Mtb UGM inh inactive, Mtb bLac sens inactive, Rv3671c protease inactive and Mtb FBA inh inactive.
CCOc1ccc(NC(=O)C(=O)NCCCn2ccnc2)cc1 was read as FadD28 binding inactive, GDH-TPI counter-1 inactive, Mtb UGM inh inactive, Mtb bLac sens inactive, Rv3671c protease inactive, Mtb FBA inh 44, Mtb FBA inh conf 197 and GDH-TPI counter-2 164.
Screening COc1cccc(COc2ccc3c(C)c(Cc4ccccc4)c(=O)oc3c2)c1 returned FadD28 binding inactive, GDH-TPI counter-1 inactive, Mtb UGM inh inactive, Mtb bLac sens inactive, Rv3671c protease inactive and Mtb FBA inh inactive.
`N#CC(c1nc2ccccc2nc1N1CCCC1)S(=O)(=O)c1ccccc1` (stereo not drawn) gave FadD28 binding inactive, GDH-TPI counter-1 inactive, Mtb UGM inh inactive, Mtb bLac sens inactive, Rv3671c protease inactive, Mtb FBA inh 106, Mtb FBA inh conf active and GDH-TPI counter-2 182.
CCN1CCN(C(=O)c2cc3cc(F)ccc3[nH]2)CC1 was read as FadD28 binding inactive, GDH-TPI counter-1 inactive, Mtb UGM inh inactive, Mtb bLac sens inactive, Rv3671c protease inactive, Mtb FBA inh 82, Mtb FBA inh conf 148 and GDH-TPI counter-2 96.
Screening CC1ON=C(c2ccccn2)N(Cc2ccc(S(C)(=O)=O)cc2)C1=O (stereo not drawn) returned FadD28 binding inactive, GDH-TPI counter-1 inactive and Mtb FBA inh inactive.
For NC(=O)C1CCCN(C(=O)Nc2cccc3ccccc23)C1 (stereo not drawn) the results were FadD28 binding inactive, GDH-TPI counter-1 inactive, Mtb UGM inh inactive, Mtb bLac sens inactive, Rv3671c protease inactive, Mtb FBA inh 40, Mtb FBA inh conf 60 and GDH-TPI counter-2 46.
For Cc1ccccc1-c1nnc(-c2ccccc2)o1 the results were FadD28 binding inactive, GDH-TPI counter-1 inactive, Mtb UGM inh inactive, Mtb bLac sens inactive, Rv3671c protease inactive and Mtb FBA inh inactive.
`COc1cc(Cn2c3ccc(NC(=S)NCc4ccc(C)cc4)cc3c(=O)n2C)ccc1F` gave FadD28 binding inactive, GDH-TPI counter-1 inactive, Mtb FBA inh 38, Mtb FBA inh conf 180 and GDH-TPI counter-2 138.
Screening Cc1ccc(NC(=O)CCS(=O)(=O)c2cc3[nH]c(=O)c(=O)[nH]c3cc2C)cc1 returned FadD28 binding inactive, GDH-TPI counter-1 inactive, Mtb UGM inh inactive, Mtb bLac sens inactive, Rv3671c protease inactive and Mtb FBA inh inactive.
For COC(=O)c1ccccc1NCCO the results were FadD28 binding inactive, GDH-TPI counter-1 inactive, Mtb UGM inh inactive, Mtb bLac sens inactive, Rv3671c protease inactive, Mtb FBA inh 109, Mtb FBA inh conf 67 and GDH-TPI counter-2 55.
For COC(=O)C(C)Oc1cc(C)cc2oc(=O)c3c(c12)CCC3 (stereo not drawn) the results were FadD28 binding inactive, GDH-TPI counter-1 inactive, Mtb UGM inh inactive, Mtb bLac sens inactive, Rv3671c protease inactive, Mtb FBA inh 74.0, Mtb FBA inh conf active and GDH-TPI counter-2 active.
`CCOC(=O)c1ccc(S(=O)(=O)Nc2ccc(N3CCOCC3)cc2)cc1` gave FadD28 binding inactive, GDH-TPI counter-1 inactive, Mtb UGM inh inactive, Mtb bLac sens inactive, Rv3671c protease inactive and Mtb FBA inh inactive.
CCCCN1C(=O)C(CC(=O)NC2CCCC2)CC(C(=O)N(C(C)C)C(C)C)=C1C (stereo not drawn) was read as FadD28 binding inactive, GDH-TPI counter-1 inactive and Mtb FBA inh inactive.
`COc1ccc(C(=O)COc2ccc3ccc(=O)oc3c2)cc1` gave FadD28 binding inactive, GDH-TPI counter-1 inactive, Mtb UGM inh inactive, Mtb bLac sens inactive, Rv3671c protease inactive and Mtb FBA inh inactive.
CNc1cncc(-c2ccc(OC)cc2OC)n1 was read as FadD28 binding inactive, GDH-TPI counter-1 inactive, Mtb FBA inh 52.1, Mtb FBA inh conf inactive and GDH-TPI counter-2 inactive.
COC(=O)c1cc(OC)c(OC)cc1NC(=S)Nc1cccc(Cl)c1 was read as FadD28 binding inactive, GDH-TPI counter-1 inactive, Mtb UGM inh inactive, Mtb bLac sens inactive, Rv3671c protease inactive and Mtb FBA inh inactive.
Cc1ccc(/C=C/C2=NN(C)C(=O)CC2)cc1 was read as FadD28 binding inactive, GDH-TPI counter-1 inactive, Mtb UGM inh inactive, Mtb bLac sens inactive, Rv3671c protease inactive and Mtb FBA inh inactive.
For CCN1CCN(c2nc3c(C)cccn3c(=O)c2/C=C(\C#N)C(=O)NCCOC)CC1 the results were FadD28 binding inactive, GDH-TPI counter-1 inactive, Mtb UGM inh inactive, Mtb bLac sens inactive, Rv3671c protease inactive, Mtb FBA inh 97.3, Mtb FBA inh conf 62.7 and GDH-TPI counter-2 44.8.
COc1ccccc1-c1c(C#N)c(N)nc2c1CCc1ccccc1-2 was read as FadD28 binding inactive, GDH-TPI counter-1 inactive, Mtb UGM inh inactive, Mtb bLac sens inactive, Rv3671c protease inactive, Mtb FBA inh 42.0, Mtb FBA inh conf active and GDH-TPI counter-2 active.
CN(C)C(=O)c1cnc(Cc2c[nH]c3ccccc23)c(I)c1 was read as FadD28 binding inactive, GDH-TPI counter-1 inactive and Mtb FBA inh inactive.
CC(C)Cc1ccc(-c2cc3nc(NCC4CC4)ccn3n2)cc1 was read as FadD28 binding inactive, GDH-TPI counter-1 inactive and Mtb FBA inh inactive.
c1ccc2c(-c3cnc4cccnn34)cncc2c1 was read as FadD28 binding inactive, GDH-TPI counter-1 inactive, Mtb FBA inh 40, Mtb FBA inh conf 188 and GDH-TPI counter-2 106.
N#CCCn1cc(C(=O)CN2C(=O)NC3(CCc4ccccc43)C2=O)c2ccccc21 (stereo not drawn) was read as FadD28 binding inactive, GDH-TPI counter-1 inactive and Mtb FBA inh inactive.

Assay outcomes: PubChem BioAssay, several laboratories
